# Compound activity (PubChem)
# CHOP inhibitor: inhibitors of CHOP promoter induction, primary screen, cell-based, unfolded protein response, luciferase reporter; CHO-K1 CHOP-promoter luciferase, tunicamycin-induced, 15-18 h; inhibition, % at 10 µM; 3.8% of 220,000 active;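 active means compounds that reduced the stress-induced luciferase reporter signal by more than about 70% of percent inhibition, limit read from the data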;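 further: 0% = tunicamycin plus vehicle and 100% = wells without tunicamycin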
# HIF-2a inh: HIF-2a reporter inhibitors, primary screen, luminescence, 786-0 RCC cells; inhibition, % at 18.8 µM; 0.72% of 360,000 active; 786-0 RCC cells HIF-2a reporter, luciferase luminescence, overnight;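 active means inhibition of the luminescence signal of 40% or more relative to plate controls, in a single-dose primary screen at 18.75 µM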
# CF NFkB inh: inhibitors of PAF-induced NF-kB signaling, primary screen, cell-based, GFP fluorescence, uHTS. AID 588850, 2011. inhibition, % at 5 µM. 0.86% of 360,000 active. KKLEB NF-kB-GFP reporter, GFP fluorescence overnight;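 active means at least 50% inhibition at 5 µM, scaled per plate between neutral and stimulator controls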;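 further: PAF is a Pseudomonas aeruginosa culture filtrate used as stimulus; plate controls were PAF-stimulated DMSO wells for no effect and unstimulated DMSO wells for full effect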
# Peg3 prom inh: Peg3 promoter-driven luciferase inhibitors, primary screen, cell-based, HeLa, luciferase luminescence. HeLa PEG-Prom luciferase reporter, overnight. inhibition, % at 20 µM. 1.7% of 360,000 active. AID 588405, 2011;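 active means inhibition of at least 50% at 20 µM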
# KKLEB tox: cytotoxicity in KKLEB CF airway cells, primary screen, cytotoxicity control for CF NF-kB inhibitor project, cell-based, uHTS, fluorescence assay plates; activity change (cytotoxicity), % at 5 µM; AID 602141, 2011; KKLEB CF airway cells viability, ATPlite luminescence, overnight; hits give low values; cells stimulated with P. aeruginosa culture filtrate; 0.36% of 360,000 active;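 active means corrected activity change at or below -50% at 5 µM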
# TRPM1 prom inh: inhibitors of MITF-dependent TRPM1 promoter reporter, primary screen, cell-based, SK-MEL-5, single point, luciferase | SK-MEL-5 TRPM1 promoter luciferase, 24 h | inhibition, % at 12.5 µM | 0.83% of 330,000 active | AID 488899, 2010;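 active means mean inhibition across replicates of 60% or more, whatever share of single replicates reaches that level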
# An asterisk follows results filed as active; . = no result shown. The list is not random: actives were taken first. Their share in the collection is about 4.3%.
SMILES,CHOP inhibitor,HIF-2a inh,CF NFkB inh,Peg3 prom inh,KKLEB tox,TRPM1 prom inh
CCN(CC)CCNC(=O)c1ccc(NC(=O)c2cn(-c3ccccc3)nc2-c2cccs2)cc1,67,-78,-14,106*,-13,76*
Cc1[nH][nH]c(=O)c1C(c1c(C)[nH][nH]c1=O)c1cn(Cc2ccc(F)cc2)c2ccccc12,-19,11,15,64*,-14,22
COc1ccc(NC(=O)C2CCCN(S(=O)(=O)c3ccc(Cl)cc3)C2)cc1OC (stereo unspecified),.,17,-1,12,7,4
Cc1nn(S(=O)(=O)c2ccccc2)c(C)c1S(=O)(=O)N1CCOCC1,.,12,-29,-2,-8,13
CNc1nc(N)c([N+](=O)[O-])c(NC2CCCCC2)n1,.,13,50,28,-22,-6
Cc1c(Cl)ccc2c(C(=O)NCCCn3nccc3C)cc(-c3ccccn3)nc12,.,-3,-38,13,18,7
CC(C)Cc1cc(C(=O)N2CCN(C(c3ccccc3)c3ccccc3)CC2)no1,23,8,25,18,-14,-8
Cc1ccc(C(=O)CCC(=O)Nc2cccc(C(F)(F)F)c2)cc1C,.,-37,4,-51,-8,-4
Cc1ccc(OCC(=O)Nc2ccc(-c3nc4ncccc4o3)cc2)c(C)c1,84*,-26,-1,-38,6,-16
Cc1ccc(C2(C)NC(=O)N(CC(=O)Nc3ccc(-c4nc5ccc(C)cc5s4)cc3)C2=O)cc1 (stereo unspecified),73*,-237,-31,-321,0,-58
CCn1c(=O)c([N+](=O)[O-])c(N2CCN(Cc3ccc4c(c3)OCO4)CC2)c2ccccc21,-2,22,2,21,9,14
O=C(C#Cc1ccccc1)Nc1ccc(F)cc1,.,-148,-8,-207,4,-53
CC(C)=CCc1cc([C@@H]2COc3c(ccc4c3C=CC(C)(C)O4)C2)c(O)cc1O,.,-4,-8,84*,-6,30
CC(=O)Nc1ccccc1OCC(=O)NC(C)c1ccccc1 (stereo unspecified),18,7,-14,1,8,11
COc1ccc(O[C@@H]2O[C@H](COC(C)=O)[C@@H](OC(C)=O)[C@H](OC(C)=O)[C@H]2NC(C)=O)cc1,14,11,2,79*,-1,2
Cc1ccc(NS(=O)(=O)c2ccc3c(c2)C(=O)c2ccccc2C3=O)c(C)c1,80*,19,24,21,-1,24
COc1ccc(/C=C/C(=O)NC(=S)Nc2ccccc2C(=O)NC2CCCCC2)cc1,90*,6,16,14,-22,-7
CCOC(=O)C1=C(COc2ccc(C)cc2)NC(=O)NC1c1cc(C)ccc1C (stereo unspecified),90*,11,5,-8,-3,-6
CCCCCCCCCCCCCCCC(=O)NCCc1c[nH]c2ccccc12,7,11,-6,-6,12,9
N=c1c2c(n(Cc3ccc(Cl)c(Cl)c3)c3c1CCC3)CCCC2,50,25,38,39,-17,71*
CC(C)(C)OC(=O)CNC(=O)c1[nH]cnc1C(=O)NC1CCN(C(=O)OC(C)(C)C)CC1,.,.,.,.,.,1
C=CCn1c2ccccc2c2nnc(SCCCn3c(=O)[nH]c4ccccc43)nc21,30,28,-7,65*,-2,4
Cc1ccc2nc(-c3ccc(NS(C)(=O)=O)cc3)cc(-c3ccccc3)c2c1,78*,4,-4,17,26,13
Cc1nc(NCCN2CCOCC2)c2oc3ccccc3c2n1,5,10,8,12,2,-2
Cn1c(=O)c2nc(NCc3ccccc3)cnc2n(C)c1=O,-5,2,-8,10,6,2
SMILES,CHOP inhibitor,HIF-2a inh,CF NFkB inh,Peg3 prom inh,KKLEB tox,TRPM1 prom inh
COc1ccccc1/C=C/C(=O)N1CCCC1,-4,-34,16,-47,8,-4
CCOc1ccc(Cl)cc1/C=N/O,30,-2,4,7,9,2
CCN(CC)C(=O)[C@H]1CC(CC(=O)NCCCOC)C(=O)N2CCc3c([nH]c4ccccc34)[C@]12C (stereo partly specified),.,0,-3,15,-3,-7
Cc1nn(-c2ccccc2)c2nc(N)c(C#N)c(-c3ccc(F)cc3)c12,-3,30,26,91*,-19,21
CC(C)Sc1ncnc2[nH]ncc12,.,-16,29,-2,3,-3
S=c1[nH]nc(-c2ccncc2)n1/N=C/c1cn(-c2ccccc2)nc1-c1ccc(Cl)cc1,91*,-9,-23,-29,-10,.
CC(O)COc1ccc(/C(=N/O)c2ccccc2)cc1 (stereo unspecified),7,-43,-3,-15,2,-26
CC1C(=O)N2CCCc3cc(S(=O)(=O)Nc4ccccc4C(N)=O)cc1c32 (stereo unspecified),.,10,-2,-1,17,7
CC(=O)c1ccc(NC(=O)N[C@@H](CC(C)C)C(=O)O)cc1,72*,8,6,10,-1,-12
CC[C@H](C)[C@@H](CN[C@H](C)CNC)NCCC(c1ccccc1)c1ccccc1,.,-3,20,98*,-11,90*
CC(C)(C)NC(=O)CSc1nc2ccccc2n1-c1ccccc1,71*,5,-2,24,-14,8
Cc1ccc2nc(-c3cc(N)cc(N)c3)oc2c1,79*,62*,-3,-122,-26,22
